Screens from PubChem.
HCV NS3h FP: hepatitis C NS3 helicase inhibition, primary screen | NS3h Cy5-dT15 DNA binding, fluorescence polarization | inhibition, % at 100 µM | hit rate 1.6% among 16,000 | AID 687043;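 active means inhibition above the average over every tested compound plus 3 SD, cut at about 40% in these data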
Cy5 interf NS3h: counter-screen for HCV NS3 helicase inhibitors: fluorescence interference; fluorescence interference ratio at 100 µM; hit rate 6% among 16,000; AID 720488; Cy5-dT15 DNA with NS3h; actives lie on both sides; signal over control mean, under 1 quenches;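 active means compound fluorescence over control fluorescence at most 0.8, a quencher, or at least a set upper limit, an enhancer; inactive means ratio between 0.8 and the set upper limit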
A number is an active result; - = inactive. Hits are enriched below; roughly 7.6% of the tested compounds scored in any of these assays.

SMILES	HCV NS3h FP	Cy5 interf NS3h
CSc1nc(-c2ccccc2)nc2[nH]ccc(=O)c12	-	0.694
Cc1ccc(C#CC#Cc2ccc(C)nc2)cn1	-	-
Cc1c(OCC(=O)c2ccccc2)ccc2c1oc(=O)c1ccccc12	-	-
CC(C)CNC(=O)c1cc(C(=O)NCC(C)C)cc(C(=O)Nc2ccc([N+](=O)[O-])cc2)c1	-	-
COc1ccc(C2CC(C(F)(F)F)n3nc(C(=O)O)cc3N2)cc1OC (stereo not drawn)	-	0.65
Cc1ccc(S(=O)(=O)N2CCN(S(=O)(=O)c3ccc(C)cc3)C2c2ccc(N(C)C)cc2)cc1	-	-
CCOC(=O)c1ccc(-c2ccc(C(=O)Nc3ccc(-c4nc5ccccc5s4)c(O)c3)o2)cc1	-	-
O=C1C=CC(=O)N1c1ccccc1SC(F)(F)F	45	0.79
O=C(O)c1ccc(C(=O)NCc2ccccc2)c(C(=O)O)c1	-	-
N/N=C1\NC(=O)C(Cc2cccc([N+](=O)[O-])c2)S1 (stereo not drawn)	-	-
Cc1ccc(-c2nn(-c3ccccc3)cc2/C=C/C(=O)c2cccs2)cc1	-	-
COc1ccc(/C(N)=N\OC(=O)c2ccc(Br)cc2)cc1	-	-
COc1ccc(-n2nc3cc(C)c(NC(=O)c4ccco4)cc3n2)cc1	-	-
CC(=O)Nc1ccc(Nc2c(Cc3ccccc3)c(C)c(C#N)c3nc4ccccc4n23)cc1	-	-
COc1cccc(N2C(=O)C(=O)C(=C(O)c3ccccc3)C2c2ccccc2F)c1 (stereo not drawn)	-	-
COC1(/C(N)=C/C(=O)c2ccccc2)CCCCC1	-	-
CCc1ccc(N2CC(C(=O)Nc3ccc(Br)cc3)CC2=O)cc1 (stereo not drawn)	-	-
CC12c3ccccc3C(C)(c3ccccc31)C1C(=O)N(c3ccc(C(=O)O)cc3)C(=O)C12 (stereo not drawn)	-	0.715
O=S(=O)(Nc1ccc(O)cc1)c1ccc(Br)cc1	-	-
O=C(Nc1ccc(O)cc1)c1ccc2c(c1)C(=O)N(c1ccccn1)C2=O	-	-
O=C(C1=C(O)C(=O)N(c2ncc(S(=O)(=O)c3ccc([N+](=O)[O-])cc3)s2)C1c1ccc(F)cc1)c1ccco1 (stereo not drawn)	-	0.788
Cc1ccc(NC(=S)NC(=O)C(=O)Nc2ccccc2)cc1	-	0.715
CCOc1ccc(NC(=O)CSc2nnc(-c3ccc(OC)cc3)o2)cc1	-	0.74
CN(C)c1ccc(/C=N\NC(=O)/C(=C\c2ccc3c(c2)OCO3)NC(=O)c2ccccc2)cc1	-	-
CCc1ccccc1N1C(=O)/C(=C/c2cc(C)n(C)c2C)C(=O)NC1=S	-	1.2
SMILES	HCV NS3h FP	Cy5 interf NS3h
CCOc1ccc(-c2nnc(NC(=O)Nc3ccccc3)s2)cc1	-	0.738
O=c1oc(-c2cccs2)nc2sc3c(c12)CCCCC3	-	-
O=C(c1ccc(F)cc1)c1ccc(NS(=O)(=O)c2ccc(Cl)cc2)cc1	-	1.21
Nc1ccc(S(=O)(=O)N2CCCCCC2)cc1	-	0.75
COCCCNC(=O)C(=O)NCCc1ccc(OC)cc1	-	0.74
COc1ccc(N2C(=O)CC(Cc3ccccc3OC)C2=O)cc1 (stereo not drawn)	-	-
N#Cc1ccccc1OCC(=O)N/N=C\C=C\c1ccc([N+](=O)[O-])cc1	-	0.58
O=C(Nc1ccc(-c2nc3ccccc3o2)c(O)c1)c1ccc(-c2cccc(Cl)c2)o1	-	-
CC1CCN(C(=O)c2ccc(I)cc2)CC1	-	-
Cc1ccc(N2C(=O)/C(=C/C=C/c3ccccc3)C(=O)NC2=S)cc1	-	0.72
FC(F)(F)c1ccc(/C=N\N2CCN(Cc3ccc(Cl)cc3)CC2)cc1	-	-
CCOc1ccc(NC2=C(Cl)C(=O)N(c3ccccc3)C2=O)cc1	-	-
Cc1cc(C)c(NC(=S)NC(=O)/C=C/c2ccccc2)c([N+](=O)[O-])c1	-	-
COc1ccc(OC)c(N(CC(=O)Nc2ccc(C(C)C)cc2)S(C)(=O)=O)c1	-	-
CS(=O)(=O)N(CC(=O)N1CCOCC1)c1cc(Cl)cc(Cl)c1	-	-
O=C1c2ccccc2C(=O)N1CCc1nc2ccccc2c(=O)n1-c1nccs1	-	0.59
O=C(Nc1ccccc1)Nc1nnc(-c2ccccc2)s1	-	-
CCOC(=O)c1c(NC(=O)c2cc3n(n2)C(C(F)(F)F)CC(c2ccco2)N3)sc(C)c1C (stereo not drawn)	-	0.746
CCOC(=O)C1=C(O)/C(=C\c2ccccc2Cl)N=C1C	-	-
O=c1cc(-c2ccccc2)nc2cc(-c3cccc(F)c3)[nH]n12	-	-
COc1ccc(/C=C2\C(=O)NC(=O)N(c3ccc(Cl)cc3)C2=O)cc1C(=O)O	-	-
CCOc1ccc(N2C(=O)C(O)=C(C(=O)/C=C/c3ccccc3)C2c2ccccc2[N+](=O)[O-])cc1 (stereo not drawn)	-	-
CN(CCOC(=O)C(C)(c1ccccc1)c1ccccc1)C(C)(C)C	-	0.76
Cc1ccc(NC(=S)NC(=O)/C=C/c2ccccc2)c(C)c1	-	-
O=C(CSc1ccccn1)OCC(=O)c1ccc(Br)cc1	-	0.64
SMILES	HCV NS3h FP	Cy5 interf NS3h
CCOC(=O)C1=C(C)N=c2s/c(=C\c3ccc([N+](=O)[O-])o3)c(=O)n2C1c1ccc(C)cc1 (stereo not drawn)	-	0.75
O=C1C=CC(=O)N1c1ccc(SC(F)F)cc1	-	-
CC1(C)CC(=O)C2=C(C1)OC1=C(C(=O)CC(C)(C)C1)C21C(=O)Nc2ccccc21	-	-
CN1CCN(C(=O)c2ccccc2NC(=O)CN2C(=O)c3ccccc3C2=O)CC1	-	0.77
O=S(=O)(c1ccc2c(c1)Cc1cc(S(=O)(=O)n3cnc4ccccc43)ccc1-2)n1cnc2ccccc21	-	0.64
COc1ccc2oc(C)c(C(C)=O)c2c1	-	0.74
Cc1cc(=O)n2ccc(CN(C)C)c(O)c2n1	-	0.621
Cc1ccc(S(=O)(=O)N=C2C=C(Cl)C(=O)C(Br)=C2)cc1	-	0.61
c1ccc(CCNc2ccnc3cc4ccccc4cc23)cc1	-	-
CNC(=O)C(C)NC(=O)C12CC3CC(CC(C3)C1)C2 (stereo not drawn)	-	-
Cc1ccc(OCCNC(=O)Cc2cccc3ccccc23)cc1	-	-
O=C(NCCN1CCNCC1)C(=O)Nc1ccc(Br)cc1	-	-
O=C(Nc1nccs1)c1cccc(NC(=O)c2cccs2)c1	-	0.709
C=CCN1C(=O)/C(=C\c2ccccc2OCc2ccc(Cl)cc2)SC1=S	-	-
Cc1[nH]nc2c1C(c1cc(Br)cs1)C(C#N)=C(N)O2 (stereo not drawn)	-	1.2
CCOC(=O)c1c(NC(=O)C2CCCCC2)sc2c1CCC2	-	-
COc1cc(/C=C2\NC(=S)NC2=O)ccc1OC(=O)C12CC3CC(CC(C3)C1)C2	-	0.68
OCCN(CCO)c1ccc(C(c2ccc(Cl)cc2)c2ccc(N(CCO)CCO)cc2)cc1	-	-
O=C(NC(NC(=S)Nc1ccc(-c2ccccc2)cc1)C(Cl)(Cl)Cl)c1ccccc1Cl (stereo not drawn)	-	-
O=C(O)CCN1C(=O)/C(=C\C(Cl)=C/c2ccc([N+](=O)[O-])cc2)SC1=S	-	-
O=C(CCN1C(=O)c2ccccc2C1=O)NCc1ccccn1	-	-
Cc1ccc(OCC(=O)Nc2ccccc2O)cc1	-	-
Cc1ccc(-n2nc(C)c(-c3cccc([N+](=O)[O-])c3)c2C)cc1C	-	-
CC(=O)Nc1nc(C)c(-c2csc(Nc3ncccn3)n2)s1	-	0.514
COc1ccc(C2Nc3ccccc3C(=O)N2c2ccc(Cl)cc2)cc1Cn1nc(C)c([N+](=O)[O-])c1C (stereo not drawn)	-	-
O=[N+]([O-])c1ccc(C=Nc2ccc(Cl)c([N+](=O)[O-])c2)s1	-	-
CC(=O)Oc1ccc2c(=O)c(-c3nc4ccccc4[nH]3)c(C)oc2c1	-	-
COc1cc(NC(=O)c2cc3n(n2)C(C(F)(F)F)CC(c2ccccc2)N3)c(OC)cc1Cl (stereo not drawn)	-	-
